Compound activity as filed in PubChem.
POLH inh: inhibitors of human DNA polymerase eta | Q9Y253 | recombinant Pol eta, fluorescent DNA replication assay | Potency, µM (highest dose often 114 µM), for the others: at the top dose activity change, negative = inhibition, actives largely listed as inhibitors | actives 1.2% (n = 390,000); also: % is scaled to controls: 0 for no effect and ±100 for the full control effect
Target sequence (Q9Y253 whole entry, looked up): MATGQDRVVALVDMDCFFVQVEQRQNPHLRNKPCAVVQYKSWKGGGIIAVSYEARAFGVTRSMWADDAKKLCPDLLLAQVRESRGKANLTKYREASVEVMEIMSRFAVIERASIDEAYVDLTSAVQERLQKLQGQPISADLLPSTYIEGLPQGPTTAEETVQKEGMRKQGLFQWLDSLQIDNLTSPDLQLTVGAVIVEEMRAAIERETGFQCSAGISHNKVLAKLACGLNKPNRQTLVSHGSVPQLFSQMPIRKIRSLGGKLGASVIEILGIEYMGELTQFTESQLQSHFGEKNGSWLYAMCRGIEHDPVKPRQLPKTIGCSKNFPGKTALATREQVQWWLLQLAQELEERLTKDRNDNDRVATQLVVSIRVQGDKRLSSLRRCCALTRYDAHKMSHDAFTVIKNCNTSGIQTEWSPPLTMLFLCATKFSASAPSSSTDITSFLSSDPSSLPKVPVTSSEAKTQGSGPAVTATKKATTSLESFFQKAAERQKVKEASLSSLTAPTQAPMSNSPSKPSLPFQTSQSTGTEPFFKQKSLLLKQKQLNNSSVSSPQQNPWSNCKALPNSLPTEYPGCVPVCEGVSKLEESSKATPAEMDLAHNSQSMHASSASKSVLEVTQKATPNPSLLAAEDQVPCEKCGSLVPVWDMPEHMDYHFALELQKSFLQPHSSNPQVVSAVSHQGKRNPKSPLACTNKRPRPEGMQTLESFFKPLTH
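Fluorescent replication assay: 50 nM final substrate added after a 15 min room-temperature compound preincubation with 10 nM enzyme. Signal taken at 0 min and again at 10 min.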
WRN helicase inh: blocks human WRN helicase; Q14191; WRN helicase unwinding, fluorescent forked duplex, kinetic; Potency, µM (series often up to 114 µM), for the others: at the top dose activity change, negative = inhibition, usual class: inhibitors; actives 0.46% (n = 360,000); also: % is scaled to controls: 0 for no effect and ±100 for the full control effect; nearly all actives have a fitted effect of over 55% in size
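Enzyme (20 nM final) and test compound sit together 15 min at room temperature before substrate addition. Substrate is a single-forked duplex oligonucleotide (100 nM) labelled with fluorophore and quencher, with 2 mM ATP; helicase unwinding raises red fluorescence, read kinetically.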
Pol beta inh: blocks human DNA polymerase beta activity; P06746; Pol beta primer extension/strand displacement, fluorescence kinetic; Potency, µM (series often up to 114 µM), without a hit: at the top dose activity change, negative = inhibition, most hits filed as inhibitors; actives 1.3% (n = 340,000); also: % is scaled to controls: 0 for no effect and ±100 for the full control effect
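10 nM enzyme + cpd, 15 min RT; start with substrate 50 nM final; read 0 min and after 10 min RT. Corrected, normalized data; 4-parameter Hill curve fit.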
POLI inh: inhibitors of human DNA polymerase iota | Potency, µM (titrated, usually from 115 µM), for inactives: at the highest dose activity, negative = inhibition, most hits filed as inhibitors | Pol iota fluorescent replication assay, 10 min | actives 1% (n = 390,000)
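Fluorescent replication assay read twice, at 0 min and 10 min after adding 50 nM (final) substrate. Enzyme (10 nM) and compounds were first incubated 15 min at room temperature; enzyme-free buffer wells were negative controls.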
POLK inh: blocks human DNA polymerase kappa activity | Q9UBT6 | purified Pol kappa, fluorescent DNA synthesis assay, 10 min | actives 0.53% (n = 400,000) | Potency, µM (top dose mostly 107 µM), for the others: at the top dose activity, negative = inhibition, most hits filed as inhibitors | AID 588579; also: % is scaled to controls: 0 for no effect and ±100 for the full control effect
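Inhibition of 10 nM Pol kappa is measured by a fluorescent read-out at 0 and 10 min following addition of 50 nM substrate (final), with a 15-min room-temperature compound preincubation.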
FEN1 inhibitor: human FEN1 inhibition; Recombinant FEN1 flap cleavage, fluorescence, 15 min; Potency, µM (titrated, usually from 114 µM), for the others: top-dose activity change, negative = inhibition, actives largely listed as inhibitors; actives 0.35% (n = 390,000); also: % is scaled to controls: 0 for no effect and ±100 for the full control effect; nearly all actives have a fitted effect of over 65% in size
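Reaction started by adding substrate (50 nM final) to 10 nM enzyme after 15 min room-temperature compound preincubation. Reads at 0 and 15 min, with data normalized and fitted to a four-parameter Hill equation.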
* hit, by the source's call; ? = inconclusive; . = no result given; [ ] = dose if it differs, or a comment. An excerpt weighted towards active compounds, which were near 2.4% of everything screened. Calls follow the shape of the dose curve; as a rule, active = well fitted curve in the direction sought with a large enough effect; inconclusive = small, poorly fitted or top-dose-only effect, or another doubt; inactive = no such curve, though single readings can be large; an effect the other way counts as inactive or inconclusive. Potency is read from the fitted curve at half-maximal effect.

SMILES	POLH inh	WRN helicase inh	Pol beta inh	POLI inh	POLK inh	FEN1 inhibitor
COc1cc(/C=C2\SC(N)=NC2=O)ccc1OCC(=O)Nc1ccc(C)cc1	?	-9%[11.6 µM]	3.5µM*	79µM*	-42%	-20%
CC(C)CN1C(=O)c2ccc(C(=O)Nc3ccc(O)cc3C(=O)O)cc2C1=O	-8%	-22%	16%	112%	-6%	-7%
CC1CN(c2ccccc2)C(=O)CS1 (configuration not stated)	20µM*	-13%[57.1 µM]	45µM*	?	-25%	-4%
COc1cccc(/C=C/C(=O)OCC(=O)NCc2ccco2)c1	?	-21%	45µM*	?	?	1%
C=CCNC(=O)/C(=C\c1ccc(Br)cc1)NC(=O)c1ccccc1OC	-12%	-27%[57.1 µM]	0.14µM*	-1%	4%	1%
Cc1cc(C)nc(SCC(=O)Nc2ccccc2[N+](=O)[O-])n1	0%	-5%	23%	14%	-9%	-6%
COc1ccc(Cn2c3nc4ccccc4nc3c3c(=O)n(Cc4ccco4)c(C)nc32)cc1	.	.	10µM*	.	.	.
Cc1ccc(CSc2nnc(-n3c(=O)c(C#N)cc4c(=O)n5cc(C)ccc5nc43)s2)cc1	.	.	0%	15%	-12%	-12%
O=C(Nc1cccc(C2=NCCN2)c1)Nc1cccc(C2=NCCN2)c1	22µM*	8%	.	10%	7.5µM*	-13%
O=[N+]([O-])c1ccc(O)c(-c2nn[nH]n2)c1	-11%	79µM*	0%	?	-9%	0%
C#CCOCCOCCOCCNc1nc(N2CCN(C(=O)Cn3cc(CCO)nn3)CC2)nc(N2CCN(C(=O)[C@H]([C@@H](C)CC)n3cc(CCCN=C(N)N)nn3)CC2)n1	-19%	-6%	.	12%	8%	1%
CC[C@]1(O)C[C@@H]2CN(CCc3c([nH]c4ccccc34)[C@@](C(=O)OC)(c3cc4c(cc3OC)N(C)C3[C@]45CCN4CC=C[C@](CC)(C45)[C@@H](OC(C)=O)[C@]3(O)C(=O)OC)C2)C1 (some centres not stated)	.	.	.	.	3%[19.4 µM]	.
O=C(Cc1ccc(S(=O)(=O)N2CCOCC2)s1)NCC1CCCCC1	?	-12%	?	-17%	-29%	3%
CCS(=O)(=O)N1CCN(Cc2ccccc2OC)CC1	-2%	-6%[57.1 µM]	-4%	8%	-14%	0%
Cc1ccc(S(=O)(=O)N2C[C@]3(O)C[C@@H]4C(=O)N(c5ccccc5)C(=O)[C@@H]4C[C@]3(OC(=O)NCC3CCCCC3)C2)cc1	-4%	1%	.	.	.	.
COC(=O)/C=C/C(C)=C/C=C/C(C)=C/C=C/C=C(C)/C=C/C=C(C)/C=C/C(=O)O	.	.	.	.	32µM*	.
CC(=O)OCC(NC(=O)C(C)NC(=O)OC(C)(C)C)C1OC(n2cc(F)c(=O)[nH]c2=O)C(OC(C)=O)C1OC(C)=O (configuration not stated)	.	.	.	-4%	-5%	-6%
Nc1cccn2c(-c3ccc(Cl)c(Cl)c3)cnc12	-4%	-19%	-14%	13µM*	-13%	-27%
O=C(NC(=S)Nc1ccccc1Cl)c1ccco1	3%	-8%	-3%	20%	-24%	-4%
Cc1ccc(-n2c(Cl)c(Cl)nc(Cl)c2=O)cc1	-9%	22µM*	1%	66%	-8%	-30%
CCn1cc(C(=O)NCc2ccccc2Cl)c(=O)c2cc(S(=O)(=O)N3CCCCCC3)ccc21	-15%	.	15%	11%	0%	-19%
CCN(C(=O)COC(=O)/C(C#N)=C/c1ccc(N(C)C)cc1)C1CCS(=O)(=O)C1 (configuration not stated)	-19%	?	.	56µM*	?	0%
COc1cc2nc(N3CCN(C)CC3)nc(NC3CCN(C)CC3)c2cc1OC	.	.	.	-14%	-11%	?
N#CCC(=O)Nc1ccc(C(=O)OCC(=O)NNC(=O)c2cccs2)cc1	?	-27%	.	?	-9%	-3%
CCN(CC)CCOC(=O)c1ccc(NC(=O)c2cc3c(s2)-c2ccccc2OC3)cc1	-4%	.	-5%	-6%	-6%	?
SMILES	POLH inh	WRN helicase inh	Pol beta inh	POLI inh	POLK inh	FEN1 inhibitor
Cc1cccc(C)c1NC(=O)Cn1cc(C(=O)c2ccco2)c2ccccc21	?	.	50µM*	79µM*	-22%	-14%
CCOC(=O)c1c(-c2ccco2)csc1NC(=O)COC(=O)c1cnc(C)cn1	25µM*	-30%	.	40µM*	?	-14%
C=C1C=C(C)n2ncc(C(=O)Nc3cccc4cnccc34)c2N1	.	.	.	79µM*	?	?
OC[C@H]1O[C@@H](n2cnc3cncnc32)[C@H](O)[C@@H]1O	-5%[57.1 µM]	.	2%[57.1 µM]	-3%[58.9 µM]	-4%[60.1 µM]	.
CCCCC(=O)N(C)c1c(CC)nc2c(OCCOc3ccccc3)cccn12	.	-1%	.	.	.	.
O=[N+]([O-])c1ccccc1S(=O)(=O)Nc1ccc(-c2ccc(N3CCCC3)nn2)cc1	20µM*	-2%[11.6 µM]	.	?	-30%	7%
O=C1CSC(c2cccnc2)N1c1ccccc1 (configuration not stated)	3%	-4%	-2%	-4%	-16%	18%
Cc1ccccc1NC(=O)COC(=O)c1ccc(S(C)(=O)=O)c([N+](=O)[O-])c1	89µM*	-9%[11.6 µM]	?	?	-4%	-10%
Cn1c(SCC(=O)NCc2ccco2)nnc1-c1ccccc1	9%	6%	3%	-13%	-22%	-1%
COc1cc(C(=O)NC(=S)Nc2ccc3ccccc3c2)cc(OC)c1OC	-18%	-9%	.	.	.	.
O=c1c(C(c2ccc(Cl)cc2)c2c(O)nc3n(c2=O)CCS3)c(O)nc2n1CCS2	89µM*	-9%[11.6 µM]	-23%	?	?	6%
N#Cc1ccsc1NC(=O)COC(=O)c1ccc(Br)o1	?	-24%	.	25µM*	-42%	?
COc1cccc(NC(=O)Cn2nnc(C(=O)Nc3ccccc3)c2N)c1	-5%	-4%	8%	0%	-13%	3%
COc1ccc(-c2nc(-c3ccccn3)ncc2S(C)(=O)=O)cc1	-14%	-27%[57.1 µM]	26%	17%	-1%	9%
c1cc(-c2ccc(N3CCOCC3)cc2)n2ccnc2c1	.	0%	.	.	.	.
NC(=O)CC[C@@H]1NC(=O)[C@H](CO)NC(=O)c2cc([N+](=O)[O-])cc(I)c2NCCC[C@@H](C(N)=O)NC(=O)[C@H](Cc2ccc(O)cc2)NC1=O	89µM*	-19%	0%	?	-12%	-10%
CCC[N+](C)(C)c1ccc(/C=C/c2ccnc3ccccc23)cc1	.	.	.	?	?	32µM*
Cc1cccc(NC(=O)CSc2nc(N)cc(N)n2)c1	-14%	2%[57.1 µM]	-1%	30%	0%	-3%
C=C1CCN(C(Cc2ccccc2)C(=O)Nc2ccc(OC)cc2)S(=O)(=O)c2ccccc21 (configuration not stated)	.	.	.	23%	-13%	-18%
